# PTHR1 agonist – PTHR1 (human) receptor agonism; Q03431; Potency, µM (series often up to 115 µM), inactives show at the highest dose activation, usual class: activators; 410,000 compounds, 0.075% hits; AID 743266; HEK293 GP2 PTHR1 cells, GloSensor cAMP luminescence, 1 h; also: potency is read from the fitted curve at half-maximal effect; nearly all actives have a fitted effect of over 55% in size
#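 HEK-293-derived GP2 cells expressing PTHR1 and a GloSensor cAMP reporter, 3,000/well, plated overnight, given luciferin plus IBMX (each 0.5 mM as added) for 1 h at 37 °C, then compound for 1 h at 37 °C. Luminescence was read after 15 min at room temperature.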
# gsp antagonist – gsp mutant antagonism | AID 624288 | Potency, µM (doses to about 76.9 µM), for inactives: at the top dose activity change, negative = inhibition, usual class: inhibitors | gsp-mutant cells, cAMP HTRF, 30 min | 340,000 compounds, 0.4% hits; calls by dose curve; cell line not stated here;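 also: intracellular cAMP measured with PDE inhibitor Ro 20-1724 present during compound exposure; potency is read from the fitted curve at half-maximal effect; % is scaled to controls: 0 for no effect and ±100 for the full control effect; nearly all actives have a fitted effect of over 65% in size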
#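 G418-selected cells were plated in DMEM/10% FBS for 16-24 h at 37C, then treated with compounds plus the PDE inhibitor […] (300 uM solution added) for 30 min at 37C. Intracellular cAMP was measured by HTRF after 30 min lysis at room temperature.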
# RXFP1 ag – agonists of human relaxin receptor RXFP1; Potency, µM (highest dose often 57.5 µM), without a hit: top-dose activation, actives largely listed as activators; HEK293T-RXFP1 cAMP TR-FRET, 30 min; response scale: percent of porcine relaxin response, buffer zero; 370,000 compounds, 0.3% hits; also: potency is read from the fitted curve at half-maximal effect; % is scaled to controls: 0 for no effect and ±100 for the full control effect; nearly all actives have a fitted effect of over 60% in size
# Target sequence (Q9HBX9 whole entry, looked up): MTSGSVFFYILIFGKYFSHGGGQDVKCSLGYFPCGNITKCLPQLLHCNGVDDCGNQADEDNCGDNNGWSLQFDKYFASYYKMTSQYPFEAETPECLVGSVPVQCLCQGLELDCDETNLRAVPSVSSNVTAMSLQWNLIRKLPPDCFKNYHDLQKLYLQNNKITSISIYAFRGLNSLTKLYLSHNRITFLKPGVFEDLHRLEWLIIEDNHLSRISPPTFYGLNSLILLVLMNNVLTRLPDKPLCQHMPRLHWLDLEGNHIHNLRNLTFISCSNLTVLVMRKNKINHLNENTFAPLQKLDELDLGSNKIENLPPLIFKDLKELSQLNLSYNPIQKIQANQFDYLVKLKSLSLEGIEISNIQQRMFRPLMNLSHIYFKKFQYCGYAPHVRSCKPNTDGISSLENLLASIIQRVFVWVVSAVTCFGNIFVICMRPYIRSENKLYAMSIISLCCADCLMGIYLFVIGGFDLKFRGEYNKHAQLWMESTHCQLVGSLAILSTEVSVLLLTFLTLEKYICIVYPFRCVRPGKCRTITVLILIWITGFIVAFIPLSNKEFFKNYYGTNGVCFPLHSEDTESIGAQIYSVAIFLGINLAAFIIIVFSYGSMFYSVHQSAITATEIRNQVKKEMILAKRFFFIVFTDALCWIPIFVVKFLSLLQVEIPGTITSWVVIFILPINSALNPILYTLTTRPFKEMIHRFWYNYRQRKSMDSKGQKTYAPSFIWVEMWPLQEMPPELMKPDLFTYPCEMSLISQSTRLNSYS
#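 HEK293 cells stably expressing RXFP1, treated 30 min at 37C with compounds plus PDE4 inhibitor Ro 20174; cAMP measured by HTRF TR-FRET. Normalized to buffer and 29 nM porcine relaxin; EC50 by Hill fit.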
# gsp ag – activates gsp, the McCune-Albright syndrome mutation; AID 624287; gsp mutant cells, cAMP HTRF, 30 min; 340,000 compounds, 0.13% hits; Potency, µM (doses to about 76.9 µM), inactives show at the highest dose activation (cAMP increase), most hits filed as activators; active = well fitted activation curve with a large enough effect; inconclusive = small, poorly fitted or top-dose-only effect, or another doubt; inactive = no such curve, though single readings can be large or run the other way; cell line not stated here;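 also: phosphodiesterase inhibitor Ro 20-1724 added with compounds to block cAMP breakdown; potency is read from the fitted curve at half-maximal effect; nearly all actives have a fitted effect of over 60% in size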
#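 Cells in DMEM/10% FBS with G418 were pretreated with compounds in DMSO plus […] (300 uM stock) for 30 min at 37C. cAMP was measured by HTRF (cAMP-d2 plus anti-cAMP antibody-K) after 30 min at room temperature.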
# RXFP1 antag – blocks the human relaxin receptor RXFP1. 350,000 compounds, 0.59% hits. Q9HBX9. activity change, negative = inhibition, % at 57.5 µM. HEK293-RXFP1, relaxin-stimulated cAMP HTRF, 30 min; active compounds read low;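 active = activity change of -60% or lower, but not beyond a set lower limit; inconclusive = change between -60% and -40%, or beyond the set limit; inactive = change above -40%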; also: % is scaled to controls: 0 for no effect and ±100 for the full control effect
# * hit, by the source's call; i = inactive; ? = inconclusive; . = no result shown; [ ] = another dose, or the depositor's remark. Only some compounds are listed: those with a hit (about 1% of all), similar ones and a draw of the others. Unless noted, calls follow the shape of the dose curve; as a rule, active = well fitted curve in the direction sought with a large enough effect; inconclusive = small, poorly fitted or top-dose-only effect, or another doubt; inactive = no such curve, though single readings can be large; an effect the other way counts as inactive or inconclusive.
SMILES,PTHR1 agonist,gsp antagonist,RXFP1 ag,gsp ag,RXFP1 antag
O=C(NCC(O)CO)c1c(I)c(C(=O)NCC(O)CO)c(I)c(N(CCO)C(=O)CO)c1I (centres undefined),.,.,.,.,4.2
Cn1c(SCc2ccc(C(C)(C)C)cc2)nnc1C1COc2ccccc2O1 (centres undefined),-84.2%,-26.1%,-1.4%,29.1%,-68.6*
COc1ccc(NC(=O)N2CCCC(c3ccccc3)C2)cc1 (centres undefined),i,-3.2%,0.2%,10.3%,1.2
COc1ccc(N(CC(=O)N/N=C/c2ccc(OC)cc2OC)S(=O)(=O)c2ccccc2)cc1,-20.6%,31.6µM*,-0.4%,-4.8%,6.2
CCC(=O)N1CCc2cc(Br)cc(S(=O)(=O)CCC(=O)Nc3cccc(C)c3C)c21,i,.,2.3%,.,-16.6
Cc1nc2cccnc2n1-c1cccc(C(=O)N2CCN(c3cccc(Cl)c3)CC2)c1,-31.8%,.,18.9%,.,-63.8*
CCOC(=O)C1(Cc2cccc(Cl)c2)CCCN(C(=O)c2ccnn2C)C1 (centres undefined),-5.3%,-18.9%,0.1%,-12.4%,-6.0
Cc1cc(NS(=O)(=O)c2ccc(Nc3nc(-c4ccc(O)cc4)cs3)cc2)no1,-16.8%,-18.4%,-2.1%,-31.8%,-11.1
CC1=C/C(=C(/c2cc(C)c(O)c(Br)c2)c2ccccc2S(=O)(=O)O)C=C(Br)C1=O,-1.1%,20µM*,-37.2%,-160.6%,?
CCS(=O)(=O)c1ccc(OC)c(C(=O)OC)c1,.,.,.,.,-26.7
O=C(NC1CCN(Cc2ccccc2)CC1)c1ccccc1OCc1ccccc1,-8.4%,-6.6%,1.6%,-23.2%,-4.2
CCOc1ccc(-n2cc(-c3ccccc3)c3c(NCCc4ccccc4)ncnc32)cc1,i,.,5.9%,.,-8.2
C=C(C)COc1ccc(-c2[nH]ncc2-c2ccc(OC)cc2)c(O)c1,i,-13.2%,2.7%,-24.8%,-63.9*
O=C(CN1CCN(C(=O)c2ccc(-c3nc4ccccc4s3)o2)CC1)Nc1ccc(F)cc1,-34.6%,44.7µM*,-0.1%,-51.2%,-16.7
CCC(=O)C1=C(N2CCCC2)CC(C)(C)CC1=O,-8.6%,-1.5%,2.5%,20.1%,2.7
NNc1nc(-c2ccccc2)c2cc(Br)ccc2n1,4.8%,0.0%,2.8%,-61.5%,-5.1
Cc1ccc(C)c(C(=O)CSc2nc3cc(C(=O)NC4CCCC4)ccc3c(=O)n2CC2CCCO2)c1 (centres undefined),i,.,-1.0%,.,.
CCN(CC)C(=O)c1ccccc1NC(=O)c1cccc(S(=O)(=O)N2CCC(C)CC2)c1,-26.9%,.,0.3%,.,-10.2
CC(C)N1CCc2c(sc(NC(=O)c3ccc(C(=O)c4ccccc4)cc3)c2C(N)=O)C1,-15.5%,-9.5%,-0.1%,-2.8%[15.4 µM],-14.7
COc1ccc(Nc2nc(-c3sc(C)nc3C)cs2)cc1,-36.9%,11.5%,-0.5%,3.9%,-61.2*
COc1cc(/C=C/C(=O)O[C@H]2CC[C@]34C[C@]35CC[C@]3(C)[C@@H]([C@H](C)CCC=C(C)C)CC[C@@]3(C)C5CCC4C2(C)C)ccc1O (some centres undefined),.,.,.,.,9.5
O=C1/C(=C/c2ccc(N3CCOCC3)o2)SC(=Nc2ccccc2)N1CCc1c[nH]c2ccccc12,-57.6%,7.6%,2.0%,-10.9%,-80.5*
CCOC(=O)C1=C(N)OC2=C(C(=O)CC(C)(C)C2)C1c1ccc(CC)s1 (centres undefined),-20.2%,?,2.4%,0.0%,-23.3
COc1ccc2c(c1)CC(N1CCN(C)CC1)c1cc(OC)ccc1S2 (centres undefined),i,13.6%,.,-10.9%,-115.0*
NC(=O)c1ccccc1NC(=O)CSC1=NCCS1,-22.5%,7.7%,2.3%,-7.7%,2.4
SMILES,PTHR1 agonist,gsp antagonist,RXFP1 ag,gsp ag,RXFP1 antag
O=C(CC(c1ccccc1)c1ccccc1O)NCc1ccccc1Cl (centres undefined),-28.9%,35.5µM*,0.7%,0.0%,-15.4
COc1ccc(OCC(=O)NC(=S)Nc2ccc3c4c(cccc24)CC3)cc1,-22.2%,16.1%,20µM*,?,12.8
CCOc1ccc(C(=O)c2cn(Cc3ccc(OC)cc3)c3cc(OC)c(OC)cc3c2=O)cc1,-22.2%,.,0.7%,.,-10.3
COc1ccc(S(=O)(=O)c2nnn(-c3cc(Cl)c(OC)cc3OC)c2C)cc1,-65.4%,.,-0.5%,.,.
COc1nc(-c2ccccc2)c2cc(Br)ccc2n1,i,2.6%,.,12.6µM*,-11.6
Cc1ccc(-n2ncc3c(NC4CCCCC4)ncnc32)cc1,-20.1%,.,5.5%,.,-15.4
COc1ccc(-c2cn[nH]c2-c2ccc(OCc3ccccc3)cc2O)cc1OC,-39.2%,-27.9%,3.2%,-9.5%[15.4 µM],-25.9
Cc1noc(C)c1-c1ccc2ncnc(NCc3cccc(-c4ccccc4)c3)c2c1,.,.,1.9%,.,.
COc1cc(OC)nc(O[C@H](C(=O)O)C(OC)(c2ccccc2)c2ccccc2)n1,.,.,.,.,-20.9
Cn1c(SCc2nnc(-c3ccc(F)cc3)o2)nnc1C1COc2ccccc2O1 (centres undefined),-6.8%,4.7%,1.9%,15.3%,9.3
CCOC(=O)N1CCc2c(sc(NCc3ccc(N(CC)CC)cc3)c2C(=O)Nc2cc(OC)ccc2OC)C1,39.8µM*,.,-0.1%,.,-4.5
Cc1cc(=O)[nH]c(SCC(=O)C23CC4CC(CC(C4)C2)C3)c1C#N,-84.2%[57.5 µM],35.5µM*,0.6%,19.0%,16.6
CCCCNc1c(-c2ccc(OC)c(SC(C)CC)c2)nc2cnccn12 (centres undefined),-26.4%,4.1%,.,.,.
Brc1ccc(N/N=C(/N=Nc2nn[nH]n2)c2ccccc2)cc1,-44.6%,22.4µM*,1.5%,-1.1%,-1.5
O=C(Nc1ccccn1)c1cc(-c2cccnc2)nc2ccc(Br)cc12,-6.4%,13.4%,17.8%,39.8µM*,46.9
O=C(NCc1ccco1)c1ccc2c(c1)N(Cc1ccccc1F)C(=O)c1ccccc1S2(=O)=O,-0.6%,.,-1.0%,.,-5.4
OC(CNC1CCCc2ccccc21)COc1c(Cl)cccc1Cl (centres undefined),i,8.9%,-1.2%,0.0%,-63.1*
O=C(NCc1cccnc1)Nc1ccc(Cl)cc1,-17.1%,11.2µM*,1.1%,29.2%,7.1
CCOc1cc(CNCCO)cc(Br)c1OCc1ccc(Cl)cc1,-8.0%[57.5 µM],22.3%,1.7%,?,-10.4
CC(Oc1cccnc1[N+](=O)[O-])C(=O)Nc1ccc(F)cc1 (centres undefined),?,1.7%,-0.1%,43.1%,?
CCCCOC(=O)CCCCCCCCC(=O)OCCCC,.,.,.,.,-18.4
CCOC(=O)c1c(NC(=O)C2CC(Cl)=CCC2C(=O)O)sc2c1CC(C)(C)OC2 (centres undefined),1.9%,14.1µM*,5.0%,22.8%[15.4 µM],-6.0
C=CCNC(=O)/C(C#N)=C/c1cc(Br)ccc1OC,-12.6%,-3.6%,2.2%,2.8%,-67.7*
COc1cc(CNCc2ccncc2)cc(Br)c1OCc1ccccc1F,-9.7%[57.5 µM],31.6µM*,-1.4%,-41.6%,6.6
Cc1ccc2nc(Cl)c(C3CC(c4ccco4)=NN3S(C)(=O)=O)cc2c1 (centres undefined),-11.9%,0.7%,8.9%,-0.6%[15.4 µM],-16.5
